# Experimental data taken from PubChem BioAssay AID504692 (The Scripps Research Institute Molecular Screening Center, 2011).
# Among all 340,000 compounds or so, about 2,000 (0.59%) were called active. Cut-off read from the data, not from the text of the source: active = activation mostly above about 9.5% (no sharp cut-off); inactive = mostly below about 7.6%. For the sample, actives were picked, then their nearest neighbours and some compounds at random.
# Target: 5-hydroxytryptamine receptor 5A (Homo sapiens) (UniProt P47898)
# Sequence (P47898 whole entry, looked up): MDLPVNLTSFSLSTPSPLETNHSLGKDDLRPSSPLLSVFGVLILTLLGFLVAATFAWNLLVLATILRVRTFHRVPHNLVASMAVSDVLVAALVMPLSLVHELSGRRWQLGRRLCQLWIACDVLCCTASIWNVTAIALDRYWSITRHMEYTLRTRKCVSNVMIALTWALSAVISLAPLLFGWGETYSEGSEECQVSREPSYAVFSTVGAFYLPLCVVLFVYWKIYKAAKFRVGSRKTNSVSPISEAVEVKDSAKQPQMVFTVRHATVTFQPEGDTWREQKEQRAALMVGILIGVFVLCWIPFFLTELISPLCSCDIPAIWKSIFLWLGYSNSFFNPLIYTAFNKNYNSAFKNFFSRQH
# Experiment: HTR5A agonists in luminescence cell assay, primary screen, counter-screen for OPRM1-OPRD1 heterodimer agonist project, full-deck HTS (AID 504692);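 note: 0% = cells with vehicle only and 100% = reference agonist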
# Details: cell-based, at 9.3 µM, stronger effect = higher value
row,SMILES,activation
1,COc1ccc(C(=O)NC(=S)Nc2ccccc2N2CCN(S(C)(=O)=O)CC2)cc1OC,-1.57% (inactive)
2,CNC(=S)NNC(=O)c1sccc1OCc1ccccc1,6.65% (inactive)
3,CC[C@]12c3[nH]c4cc(CCC(=O)N(C)C)ccc4c3CCN1C(=O)[C@@H](CC(=O)NCCCN(C)C)C[C@@H]2C(=O)N1CCN(C(=O)c2ccco2)CC1,4.2% (active)
4,CN(Cc1cnccn1)C(=O)c1cc(COc2cccc(C(F)(F)F)c2)on1,0.68% (inactive)
5,O=S(=O)(NC1CCCC1)c1ccc(-n2cnnn2)cc1,4.29% (inactive)
6,Cn1cc([N+](=O)[O-])c(C(=O)Nc2ccc3c(c2)OCCO3)n1,-1.8% (inactive)
7,O=C(CC(O)(C(F)(F)F)C(F)(F)F)Nc1ccc(Cl)c(Cl)c1,20.1% (active)
8,COCCCNC(=O)CN1CCN(Cc2ccccc2Cl)C1=O,2.41% (inactive)
9,O=C(NCc1ccccc1)c1ccc(S(=O)(=O)Nc2cccc(C(F)(F)F)c2)cc1,2.56% (inactive)
10,CC(C)CNC(=O)c1cc(-c2ccc(Br)cc2)on1,5.27% (inactive)
11,Cc1ccc(C2=N/C(=C\c3ccc(OS(=O)(=O)c4ccc(C)cc4)cc3)C(=O)O2)cc1,0.86% (inactive)
12,CC[C@]12c3[nH]c4cc(CCC(=O)N(C)C)ccc4c3CCN1C(=O)[C@@H](CC(=O)NCCCn1ccnc1)C[C@@H]2C(=O)N1CCN(C(=O)C2CC2)CC1,2.93% (inactive)
13,Cc1ccc(C(=O)Nc2ccc3c(c2)OCCO3)cc1S(=O)(=O)N1CCOCC1,0.67% (inactive)
14,O=C(CCc1c[nH]c2ccccc12)NCCOc1ccccc1,0.78% (inactive)
15,C[C@@H](CN1CCC[C@H]1CN1C(N)=NC[C@@H]1Cc1ccccc1)N1C[C@@H](Cc2ccccc2)N(CCCC2CCCC2)C1=N,-7.1% (inactive)
16,CCCNC(=S)N1CCCC(c2nc3ccccc3[nH]2)C1 (stereo not drawn),2.29% (inactive)
17,Cc1cc(NC(=O)CSc2nccn2-c2ccc([N+](=O)[O-])cc2)no1,-1.99% (inactive)
18,CCOc1ccc(NC(=O)CSc2nncn2C)cc1,2.03% (inactive)
19,Fc1ccccc1OCCSc1nc2ccccc2o1,4.15% (inactive)
20,Cc1ccc(S(=O)(=O)NCCC(=O)NCc2ccc(Cl)cc2)cc1C,-0.86% (inactive)
21,COc1ccc(-c2nc(CS(=O)(=O)CC(=O)NCc3cccc(Br)c3)c(C)o2)cc1,4.07% (inactive)
22,O=C1CCCN2N=C(SCC(=O)Nc3ccc(Br)cc3)SC2=N1,-3.71% (inactive)
23,CC[C@]12c3[nH]c4cc(CCC(=O)N(C)C)ccc4c3CCN1C(=O)[C@@H](CC(=O)NCc1ccco1)C[C@@H]2C(=O)N1CCN(C(=O)c2ccco2)CC1,-2.65% (inactive)
24,O=C(Cc1ncc(C(F)(F)F)cc1Cl)Nc1cccc(Br)c1,-3.41% (inactive)

row,SMILES,activation
1,CN(c1ccccc1)S(=O)(=O)c1ccc(C(=O)N2CCN(c3ccccc3Cl)CC2)cc1,0.22% (inactive)
2,O=C(C(Cl)Cl)N1CCN(c2ccccn2)CC1,-2.12% (inactive)
3,CS(=O)(=O)c1ccc2c(c1)SC1=NC(=O)/C(=C/c3ccco3)C(=N)N12,3.34% (inactive)
4,CCc1ccc(C2N3CC4([N+](=O)[O-])CN2CC([N+](=O)[O-])(C3)C4(C)C)cc1 (stereo not drawn),2.6% (inactive)
5,CC1CCCCN1CCCNc1ccc(C(CC(N)=O)NC(=O)c2ccccc2)cc1[N+](=O)[O-] (stereo not drawn),-1.92% (inactive)
6,COc1cc(-c2c(-c3ccc4c(c3)OCO4)noc2C)ccc1F,-0.29% (inactive)
7,CC(C)(C)NC(=O)COC(=O)c1cc(Cl)ccc1[N+](=O)[O-],7.24% (inactive)
8,CN(C)/C=C/C(=O)c1cnc2sccn2c1=O,0.28% (inactive)
9,CCn1c(SCC(=O)Nc2ccc3c(c2)OCCO3)nnc1-c1ccncc1,3.29% (inactive)
10,COc1ccc(CCNC(=O)C(Sc2ccccn2)c2ccccc2)cc1OC (stereo not drawn),2.72% (inactive)
11,Cc1ccc(-c2csc(SCC(=O)Nc3cc(C)on3)n2)cc1,14.7% (active)
12,O=C(c1cccnc1)N(c1cc2sc(=O)oc2c2ccccc12)S(=O)(=O)c1ccccc1,16.1% (active)
13,Cc1c(Cl)c([N+](=O)[O-])nn1Cc1ccc(C(=O)N/N=C\c2cc(Cl)ccc2O)o1,13% (active)
14,O=C(NCCCN1CCCC1=O)c1ccc(S(=O)(=O)Nc2ccccc2)cc1,-1.42% (inactive)
15,CC(C=Cc1ccccc1)=NNS(=O)(=O)c1ccc([N+](=O)[O-])cc1,2.51% (inactive)
16,COc1ccc(C)cc1S(=O)(=O)NCCc1ccccc1,1.84% (inactive)
17,COc1cccc2sc(N(CCCN(C)C)C(=O)CCS(=O)(=O)c3ccccc3)nc12,8.64% (inactive)
18,Cc1cccc2sc(N(CCCN(C)C)C(=O)CCS(=O)(=O)c3ccccc3)nc12,23.6% (active)
19,OC(CN=c1sc2ccccc2n1CC(O)COc1ccccc1)COc1ccccc1 (stereo not drawn),7.91% (inactive)
20,O=C(NNS(=O)(=O)c1ccc([N+](=O)[O-])cc1)C1CCCCC1,-4.2% (inactive)
21,CC(C)(C)OC(=O)CNC(=O)c1[nH]cnc1C(=O)N[C@@H](Cc1ccccc1)C(=O)OCc1ccccc1,9.43% (inactive)
22,CCc1ccc(C(=O)NC(=S)Nc2ccccc2N2CCOCC2)cc1,-3.97% (inactive)
23,Cc1cccc(NC(=O)CN2CCCN(S(=O)(=O)c3ccc(Br)s3)CC2)c1,0.97% (inactive)
24,Cc1ccc(CCC(=O)Nc2ncc(Cc3cc(Cl)ccc3Cl)s2)o1,17.4% (active)

row,SMILES,activation
1,COc1ccc(CNc2nccs2)cc1,-2.48% (inactive)
2,COc1ccccc1CNC(=O)C1CCN(S(=O)(=O)c2ccc3c(c2)CC(C)N3C(=O)C2CC2)CC1 (stereo not drawn),-0.1% (inactive)
3,OC(COCCC12CC3CC(CC(C3)C1)C2)CN1CCCCC1 (stereo not drawn),3.12% (inactive)
4,O=C(NCCS(=O)(=O)c1ccc(Br)cc1)c1ccccc1Cl,0.17% (inactive)
5,CC1CCN(S(=O)(=O)c2nnc(NC(=O)COc3ccccc3F)s2)CC1,18.1% (active)
6,COc1cccc(CCNC(=O)COc2cccc3c2OC(C)(C)C3)c1,10.4% (active)
7,COc1cccc(NC(=O)CN(C)CC(=O)Nc2ccc3c(c2)CCC3)c1,7.9% (inactive)
8,CC(C)(C)C1C/C(=C/c2ccco2)C(=O)/C(=C/c2ccco2)C1 (stereo not drawn),10.1% (active)
9,CC(NC(=S)NNS(=O)(=O)c1ccc(C(C)(C)C)cc1)c1ccccc1 (stereo not drawn),-3.78% (inactive)
10,COc1ccc(-c2ccc3c(c2)[C@@H]2C[C@H](N(C)S(=O)(=O)c4ccccc4)[C@H]([C@H](C)O)C(=O)N2CC3)cc1,2.65% (inactive)
11,CCOC(=O)C1CCCN(S(=O)(=O)c2ccc(-n3cnnn3)c(C)c2)C1 (stereo not drawn),1.69% (inactive)
12,O=C1CCCc2nn(-c3ccccc3)nc21,-0.59% (inactive)
13,CC1CCC2CCCCC2N1C(=O)c1cc([N+](=O)[O-])cc([N+](=O)[O-])c1 (stereo not drawn),4.16% (inactive)
14,CC1C(C)N(C(=O)CCl)c2ccccc2N1C(=O)CCl (stereo not drawn),8.76% (active)
15,c1ccc(-n2nc3ccccc3n2)cc1,15.4% (active)
16,COc1ccc(S(=O)(=O)Nc2cccnc2)c(Cl)c1Cl,-1.41% (inactive)
17,O=C(COC(=O)/C=C/c1ccc(S(=O)(=O)N2CCCCCC2)cc1)NCc1ccccc1Cl,-5.05% (inactive)
18,CC(=O)COc1ccc2c(-c3ccccc3)cc(=O)oc2c1,15.1% (active)
19,COc1ccc(CN2CCN(C(=O)CCC(=O)Nc3nnc(C(C)C)s3)CC2)cc1F,2.2% (inactive)
20,CCCCCOC(=O)c1ccc(N2C(=O)C3C4C=CC(C4)C3C2=O)cc1 (stereo not drawn),-1.59% (inactive)
21,O=S(=O)(NCCCCCCNS(=O)(=O)c1c(F)cccc1F)c1ccc2c(c1)OCCO2,2.32% (inactive)
22,O=S(=O)(NN=C1CCCCCCC1)c1ccc(Br)cc1,9.89% (active)
23,CC(=O)c1cccc(OCc2cc(C(=O)NC(C)Cc3cccnc3)no2)c1 (stereo not drawn),2.99% (inactive)
24,O=C(Nn1cnnc1)c1cc(Cl)ccc1Cl,-1.93% (inactive)

row,SMILES,activation
1,Cc1cc(C(=O)OC(C)C(=O)Nc2cccc(S(=O)(=O)N3CCOCC3)c2)c(C)o1 (stereo not drawn),1.13% (inactive)
2,CSc1ccc(S(=O)(=O)NCc2ccc(Cl)cc2)cc1,10.3% (active)
3,CSCCC(NS(=O)(=O)/C=C/c1ccccc1)C(=O)N1CCC(C)CC1 (stereo not drawn),-0.99% (inactive)
4,CC(C)Oc1ccc(C(=O)NCC(=O)Nc2ccc3c(c2)CCC3)cc1,-1.62% (inactive)
5,O=c1/c(=C/c2ccc(CNS(=O)(=O)c3ccccc3)o2)sc2n1CCN=2,-6.78% (inactive)
6,Cc1ccc(C)c(N2CCN(S(=O)(=O)c3ccc4c(c3)oc(=O)n4C)CC2)c1,0.11% (inactive)
7,CCOc1ccc(NC(=O)c2nc(SCC)ncc2Cl)cc1,11.8% (active)
8,CNC(=S)N/N=C/c1ccc(OCc2ccccc2)c(Br)c1,14.9% (active)
9,N#Cc1ccc(/C=C2\CCn3c2nc2cc(C(=O)O)ccc2c3=O)cc1,-2.04% (inactive)
10,Cc1cc(S(=O)(=O)NC2CCCCC2)ccc1OCC(=O)NCc1cccnc1,7.03% (inactive)
11,CC(=O)N1CCN(c2ccccc2NC(=S)NC(=O)c2cc3ccccc3o2)CC1,16.4% (active)
12,Cc1nc(C(=O)NCc2ccccc2)sc1C1(C)CC(c2cccnc2)=NO1 (stereo not drawn),6.13% (inactive)
13,O=C(Nc1ccncc1)c1cc(-c2ccccn2)nc2ccc(Br)cc12,-4.88% (inactive)
14,Cn1c(CCC(=O)Nc2ccccc2F)nnc1SCC(=O)Nc1ccccc1Cl,-0.17% (inactive)
15,CC(C)OC(=O)c1ccc(NCc2cc(O)ccc2O)cc1Cl,3.07% (inactive)
16,CC1CC(C)CN(CC(=O)N2c3ccccc3CCc3ccccc32)C1 (stereo not drawn),-4.89% (inactive)
17,CSc1nc2sc3c(c2c(=O)[nH]1)CCc1ccccc1-3,12.1% (active)
18,CCN(CC)CCNC(=O)CCCCCn1c(=O)[nH]c2cc(C(=O)OC)ccc2c1=O,1.57% (inactive)
19,CC1(C)C(C=C(Cl)Cl)C1C(=O)N(Cc1ccc(Cl)cc1)C1CCS(=O)(=O)C1 (stereo not drawn),0.53% (inactive)
20,Cc1ccc(CN2C(=O)N/C(=C/c3cc(C)n(-c4ccccn4)c3C)C2=O)cc1,1.53% (inactive)
21,COc1cc2c(-c3ccc4c(c3)OCO4)c(-c3ccsc3)oc(=O)c2cc1OC,15.3% (active)
